# Data as given in ChEMBL document CHEMBL1961873, “Compounds: GSK PKIS; Assays: Nanosyn kinase panel” (2012).
# Key:
# [1] = target: Protein kinase C gamma type (Homo sapiens) (UniProt P05129); conditions: at 1 µM;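 also: each value is an averaged percent inhibition of the enzyme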
# [2] = target: T1, Protein kinase C iota type (Homo sapiens) (UniProt P41743); conditions: at 0.1 µM
# T1 sequence (whole entry): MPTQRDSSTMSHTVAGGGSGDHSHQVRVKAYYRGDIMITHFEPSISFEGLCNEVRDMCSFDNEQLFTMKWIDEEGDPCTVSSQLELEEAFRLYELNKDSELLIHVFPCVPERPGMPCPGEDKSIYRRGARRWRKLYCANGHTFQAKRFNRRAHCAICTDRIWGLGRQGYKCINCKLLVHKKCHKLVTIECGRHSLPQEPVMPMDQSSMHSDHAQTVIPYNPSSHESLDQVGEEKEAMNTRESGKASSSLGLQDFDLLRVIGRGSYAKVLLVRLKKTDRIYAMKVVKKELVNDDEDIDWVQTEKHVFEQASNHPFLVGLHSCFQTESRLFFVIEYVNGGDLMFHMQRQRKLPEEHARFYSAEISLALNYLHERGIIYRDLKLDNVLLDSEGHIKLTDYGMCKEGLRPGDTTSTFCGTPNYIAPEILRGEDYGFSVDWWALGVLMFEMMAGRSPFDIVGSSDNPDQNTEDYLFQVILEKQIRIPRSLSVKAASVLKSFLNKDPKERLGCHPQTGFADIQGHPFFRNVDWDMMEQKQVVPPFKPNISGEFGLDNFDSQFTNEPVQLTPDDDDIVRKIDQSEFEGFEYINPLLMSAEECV
# [3] = target: T1, Protein kinase C iota type (Homo sapiens); conditions: at 1 µM
# [4] = target: Protein kinase C theta type (Homo sapiens) (UniProt Q04759); conditions: at 0.1 µM
# [5] = target: Protein kinase C theta type (Homo sapiens) (UniProt Q04759); conditions: at 1 µM
# [6] = target: Protein kinase C beta type (Homo sapiens) (UniProt P05771); conditions: at 0.1 µM
# [7] = target: Protein kinase C beta type (Homo sapiens) (UniProt P05771); conditions: at 1 µM
# [8] = target: T2, Serine/threonine-protein kinase D1 (Homo sapiens) (UniProt Q15139); conditions: at 0.1 µM
# T2 sequence (whole entry): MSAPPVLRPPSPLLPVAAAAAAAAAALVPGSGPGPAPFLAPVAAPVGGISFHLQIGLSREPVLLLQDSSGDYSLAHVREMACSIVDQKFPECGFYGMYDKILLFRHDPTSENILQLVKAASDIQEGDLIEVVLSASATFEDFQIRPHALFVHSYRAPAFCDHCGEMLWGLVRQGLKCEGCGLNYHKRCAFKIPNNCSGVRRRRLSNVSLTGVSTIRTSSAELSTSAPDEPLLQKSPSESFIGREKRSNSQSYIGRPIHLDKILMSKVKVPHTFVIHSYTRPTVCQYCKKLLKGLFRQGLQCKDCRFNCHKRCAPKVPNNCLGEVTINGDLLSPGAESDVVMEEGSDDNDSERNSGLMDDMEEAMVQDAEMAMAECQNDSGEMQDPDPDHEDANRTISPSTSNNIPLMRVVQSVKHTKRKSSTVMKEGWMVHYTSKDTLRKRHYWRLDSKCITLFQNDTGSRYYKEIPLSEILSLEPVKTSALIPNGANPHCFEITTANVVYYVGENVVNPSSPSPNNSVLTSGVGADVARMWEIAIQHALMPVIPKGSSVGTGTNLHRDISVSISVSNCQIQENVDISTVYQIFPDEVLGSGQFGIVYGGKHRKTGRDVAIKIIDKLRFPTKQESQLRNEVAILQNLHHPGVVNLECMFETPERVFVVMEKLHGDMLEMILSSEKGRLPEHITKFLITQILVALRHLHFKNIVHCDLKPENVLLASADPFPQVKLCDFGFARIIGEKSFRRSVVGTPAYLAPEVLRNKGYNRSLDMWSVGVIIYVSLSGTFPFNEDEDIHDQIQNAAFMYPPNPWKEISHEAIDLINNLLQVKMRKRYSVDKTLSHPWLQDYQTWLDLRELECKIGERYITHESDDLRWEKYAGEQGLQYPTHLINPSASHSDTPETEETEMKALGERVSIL
# [9] = target: T2, Serine/threonine-protein kinase D1 (Homo sapiens); conditions: at 1 µM
# [10] = target: T3, Serine/threonine-protein kinase D2 (Homo sapiens) (UniProt Q9BZL6); conditions: at 0.1 µM
# T3 sequence (whole entry): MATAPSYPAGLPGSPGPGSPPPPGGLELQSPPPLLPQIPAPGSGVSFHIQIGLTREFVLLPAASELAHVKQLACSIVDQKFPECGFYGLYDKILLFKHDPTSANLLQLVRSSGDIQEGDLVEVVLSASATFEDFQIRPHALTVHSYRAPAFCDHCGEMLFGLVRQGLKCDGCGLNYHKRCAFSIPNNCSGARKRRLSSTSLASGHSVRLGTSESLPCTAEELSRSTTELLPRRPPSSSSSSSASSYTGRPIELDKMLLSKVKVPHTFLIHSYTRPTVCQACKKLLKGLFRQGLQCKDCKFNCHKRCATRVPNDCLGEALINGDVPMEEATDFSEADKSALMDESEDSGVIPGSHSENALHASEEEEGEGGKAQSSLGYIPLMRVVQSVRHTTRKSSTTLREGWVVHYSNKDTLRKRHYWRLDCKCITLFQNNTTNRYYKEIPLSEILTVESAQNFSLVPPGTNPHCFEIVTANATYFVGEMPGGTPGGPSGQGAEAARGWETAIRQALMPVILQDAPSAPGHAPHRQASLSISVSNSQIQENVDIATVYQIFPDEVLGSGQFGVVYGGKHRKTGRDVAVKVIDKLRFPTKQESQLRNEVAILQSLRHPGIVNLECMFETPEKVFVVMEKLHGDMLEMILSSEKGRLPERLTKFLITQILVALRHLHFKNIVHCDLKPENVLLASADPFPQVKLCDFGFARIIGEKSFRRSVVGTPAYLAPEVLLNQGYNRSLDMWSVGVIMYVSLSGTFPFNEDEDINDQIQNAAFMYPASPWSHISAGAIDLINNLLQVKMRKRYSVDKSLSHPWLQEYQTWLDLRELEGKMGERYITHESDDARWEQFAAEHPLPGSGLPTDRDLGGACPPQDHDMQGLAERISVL
# [11] = target: T3, Serine/threonine-protein kinase D2 (Homo sapiens); conditions: at 1 µM
# [12] = target: T4, Serine/threonine-protein kinase D3 (Homo sapiens) (UniProt O94806); conditions: at 0.1 µM
# T4 sequence (whole entry): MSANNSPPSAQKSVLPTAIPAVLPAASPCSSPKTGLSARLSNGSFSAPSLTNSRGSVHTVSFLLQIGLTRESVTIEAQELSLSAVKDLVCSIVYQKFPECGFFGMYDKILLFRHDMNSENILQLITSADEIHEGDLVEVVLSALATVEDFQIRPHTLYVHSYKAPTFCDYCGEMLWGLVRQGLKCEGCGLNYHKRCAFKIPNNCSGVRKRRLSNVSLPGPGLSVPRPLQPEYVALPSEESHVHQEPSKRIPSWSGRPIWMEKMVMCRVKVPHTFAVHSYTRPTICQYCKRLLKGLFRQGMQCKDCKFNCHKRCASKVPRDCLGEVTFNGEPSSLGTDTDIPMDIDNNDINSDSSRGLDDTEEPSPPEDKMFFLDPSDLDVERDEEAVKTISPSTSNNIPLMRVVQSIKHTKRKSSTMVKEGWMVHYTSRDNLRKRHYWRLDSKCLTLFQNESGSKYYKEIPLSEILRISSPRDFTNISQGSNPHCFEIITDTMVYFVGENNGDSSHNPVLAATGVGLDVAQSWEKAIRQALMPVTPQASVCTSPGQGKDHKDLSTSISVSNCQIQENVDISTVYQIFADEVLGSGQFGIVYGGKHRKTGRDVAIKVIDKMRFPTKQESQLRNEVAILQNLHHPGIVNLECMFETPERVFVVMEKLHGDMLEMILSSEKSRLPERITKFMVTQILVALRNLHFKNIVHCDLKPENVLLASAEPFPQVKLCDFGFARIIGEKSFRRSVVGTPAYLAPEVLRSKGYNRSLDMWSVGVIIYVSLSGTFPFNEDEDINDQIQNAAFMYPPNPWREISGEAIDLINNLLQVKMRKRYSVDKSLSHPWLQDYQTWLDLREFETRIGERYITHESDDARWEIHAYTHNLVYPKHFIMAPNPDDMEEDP
# [13] = target: T4, Serine/threonine-protein kinase D3 (Homo sapiens); conditions: at 1 µM
# [14] = target: T5, cGMP-dependent protein kinase 1 (Homo sapiens) (UniProt Q13976); conditions: at 0.1 µM
# T5 sequence (whole entry): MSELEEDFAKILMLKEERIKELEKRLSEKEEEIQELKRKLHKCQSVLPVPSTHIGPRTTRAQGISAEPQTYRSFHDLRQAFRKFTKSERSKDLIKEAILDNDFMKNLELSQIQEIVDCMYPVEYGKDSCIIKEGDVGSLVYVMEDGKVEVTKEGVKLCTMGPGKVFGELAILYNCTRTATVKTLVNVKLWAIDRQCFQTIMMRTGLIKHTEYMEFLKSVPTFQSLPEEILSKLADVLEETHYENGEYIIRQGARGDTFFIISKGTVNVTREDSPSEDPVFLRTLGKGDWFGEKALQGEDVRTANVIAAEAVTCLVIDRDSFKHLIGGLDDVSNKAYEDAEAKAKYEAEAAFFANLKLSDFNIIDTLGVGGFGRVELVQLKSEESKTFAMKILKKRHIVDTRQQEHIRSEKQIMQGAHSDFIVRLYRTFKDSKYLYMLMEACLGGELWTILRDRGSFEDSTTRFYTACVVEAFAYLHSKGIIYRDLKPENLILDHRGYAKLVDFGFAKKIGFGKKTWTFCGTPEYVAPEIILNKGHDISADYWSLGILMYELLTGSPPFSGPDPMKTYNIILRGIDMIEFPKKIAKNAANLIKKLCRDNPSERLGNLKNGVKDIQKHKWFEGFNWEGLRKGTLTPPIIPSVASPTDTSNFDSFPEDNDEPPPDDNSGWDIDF
# [15] = target: T5, cGMP-dependent protein kinase 1 (Homo sapiens); conditions: at 1 µM
# [16] = target: T6, cGMP-dependent protein kinase 2 (Homo sapiens) (UniProt Q13237); conditions: at 0.1 µM
# T6 sequence (whole entry): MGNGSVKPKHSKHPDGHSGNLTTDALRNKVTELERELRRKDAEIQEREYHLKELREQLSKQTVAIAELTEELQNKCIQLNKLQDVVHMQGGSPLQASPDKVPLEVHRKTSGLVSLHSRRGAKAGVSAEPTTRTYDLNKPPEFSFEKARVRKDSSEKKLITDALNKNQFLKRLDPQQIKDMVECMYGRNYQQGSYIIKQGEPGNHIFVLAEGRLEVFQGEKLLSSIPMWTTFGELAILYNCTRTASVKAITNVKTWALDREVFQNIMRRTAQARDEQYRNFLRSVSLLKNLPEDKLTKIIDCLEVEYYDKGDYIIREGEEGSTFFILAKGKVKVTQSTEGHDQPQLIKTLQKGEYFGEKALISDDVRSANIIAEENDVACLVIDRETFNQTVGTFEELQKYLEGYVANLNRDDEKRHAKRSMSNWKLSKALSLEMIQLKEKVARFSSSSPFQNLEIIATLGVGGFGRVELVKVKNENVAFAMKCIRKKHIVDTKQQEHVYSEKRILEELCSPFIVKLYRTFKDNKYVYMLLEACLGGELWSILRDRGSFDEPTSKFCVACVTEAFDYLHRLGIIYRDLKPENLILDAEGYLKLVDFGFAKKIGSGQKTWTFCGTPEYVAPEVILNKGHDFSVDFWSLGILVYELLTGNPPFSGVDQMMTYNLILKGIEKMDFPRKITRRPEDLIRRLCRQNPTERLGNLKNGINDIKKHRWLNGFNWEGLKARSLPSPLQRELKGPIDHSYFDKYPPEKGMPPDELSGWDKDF
# [17] = target: T6, cGMP-dependent protein kinase 2 (Homo sapiens); conditions: at 1 µM
# [18] = target: T7, cAMP-dependent protein kinase catalytic subunit PRKX (Homo sapiens) (UniProt P51817); conditions: at 0.1 µM
# T7 sequence (whole entry): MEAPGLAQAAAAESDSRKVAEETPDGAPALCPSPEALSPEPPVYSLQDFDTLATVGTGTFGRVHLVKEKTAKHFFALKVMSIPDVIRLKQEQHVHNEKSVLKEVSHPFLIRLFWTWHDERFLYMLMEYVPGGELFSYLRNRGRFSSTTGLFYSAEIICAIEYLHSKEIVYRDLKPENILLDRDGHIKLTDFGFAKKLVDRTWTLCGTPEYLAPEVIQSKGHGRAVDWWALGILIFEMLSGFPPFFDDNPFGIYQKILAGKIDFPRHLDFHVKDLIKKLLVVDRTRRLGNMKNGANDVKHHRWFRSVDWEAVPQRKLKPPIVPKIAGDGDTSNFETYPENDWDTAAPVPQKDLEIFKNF
# [19] = target: T7, cAMP-dependent protein kinase catalytic subunit PRKX (Homo sapiens); conditions: at 1 µM
# [20] = target: Rho-associated protein kinase 1 (Homo sapiens) (UniProt Q13464); conditions: at 0.1 µM;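 also: values are mean percent inhibition of ROCK1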
# Sequence of Rho-associated protein kinase 1 (Homo sapiens) (Q13464 2-1354 limits assumed): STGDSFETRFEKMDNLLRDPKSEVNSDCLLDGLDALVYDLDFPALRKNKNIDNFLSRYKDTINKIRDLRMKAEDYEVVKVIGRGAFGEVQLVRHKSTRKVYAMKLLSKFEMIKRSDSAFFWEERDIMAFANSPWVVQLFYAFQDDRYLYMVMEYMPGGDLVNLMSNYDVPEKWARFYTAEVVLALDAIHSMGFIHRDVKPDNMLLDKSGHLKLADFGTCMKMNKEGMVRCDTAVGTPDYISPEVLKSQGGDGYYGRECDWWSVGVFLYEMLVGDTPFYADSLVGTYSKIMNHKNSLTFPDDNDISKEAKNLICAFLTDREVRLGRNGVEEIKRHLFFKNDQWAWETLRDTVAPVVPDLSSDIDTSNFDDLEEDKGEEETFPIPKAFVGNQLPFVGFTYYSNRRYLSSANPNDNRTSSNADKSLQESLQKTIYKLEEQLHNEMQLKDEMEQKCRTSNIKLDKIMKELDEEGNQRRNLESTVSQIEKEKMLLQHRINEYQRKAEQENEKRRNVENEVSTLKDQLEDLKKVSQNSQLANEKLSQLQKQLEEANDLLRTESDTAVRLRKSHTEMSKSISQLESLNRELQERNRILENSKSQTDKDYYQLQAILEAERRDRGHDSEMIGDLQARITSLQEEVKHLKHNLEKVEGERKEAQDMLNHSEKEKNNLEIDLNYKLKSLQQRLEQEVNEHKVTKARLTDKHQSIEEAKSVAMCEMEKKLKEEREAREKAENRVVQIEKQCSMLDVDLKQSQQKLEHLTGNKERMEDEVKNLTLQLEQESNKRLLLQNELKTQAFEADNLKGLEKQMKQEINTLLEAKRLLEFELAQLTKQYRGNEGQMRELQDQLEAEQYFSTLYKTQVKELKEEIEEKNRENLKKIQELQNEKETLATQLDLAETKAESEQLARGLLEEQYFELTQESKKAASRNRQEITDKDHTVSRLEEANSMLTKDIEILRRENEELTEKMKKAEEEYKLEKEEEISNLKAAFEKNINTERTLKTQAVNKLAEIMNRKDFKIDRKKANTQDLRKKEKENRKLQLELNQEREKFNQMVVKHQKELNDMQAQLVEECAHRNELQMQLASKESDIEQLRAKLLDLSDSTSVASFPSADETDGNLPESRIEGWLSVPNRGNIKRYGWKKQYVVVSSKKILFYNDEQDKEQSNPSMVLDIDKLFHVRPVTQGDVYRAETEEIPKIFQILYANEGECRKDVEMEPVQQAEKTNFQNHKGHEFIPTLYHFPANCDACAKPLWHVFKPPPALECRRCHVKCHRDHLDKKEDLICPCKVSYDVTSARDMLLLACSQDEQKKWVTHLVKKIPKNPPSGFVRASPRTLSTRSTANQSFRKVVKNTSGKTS
# Sequence of Protein kinase C beta type (Homo sapiens) (P05771 2-671 limits assumed): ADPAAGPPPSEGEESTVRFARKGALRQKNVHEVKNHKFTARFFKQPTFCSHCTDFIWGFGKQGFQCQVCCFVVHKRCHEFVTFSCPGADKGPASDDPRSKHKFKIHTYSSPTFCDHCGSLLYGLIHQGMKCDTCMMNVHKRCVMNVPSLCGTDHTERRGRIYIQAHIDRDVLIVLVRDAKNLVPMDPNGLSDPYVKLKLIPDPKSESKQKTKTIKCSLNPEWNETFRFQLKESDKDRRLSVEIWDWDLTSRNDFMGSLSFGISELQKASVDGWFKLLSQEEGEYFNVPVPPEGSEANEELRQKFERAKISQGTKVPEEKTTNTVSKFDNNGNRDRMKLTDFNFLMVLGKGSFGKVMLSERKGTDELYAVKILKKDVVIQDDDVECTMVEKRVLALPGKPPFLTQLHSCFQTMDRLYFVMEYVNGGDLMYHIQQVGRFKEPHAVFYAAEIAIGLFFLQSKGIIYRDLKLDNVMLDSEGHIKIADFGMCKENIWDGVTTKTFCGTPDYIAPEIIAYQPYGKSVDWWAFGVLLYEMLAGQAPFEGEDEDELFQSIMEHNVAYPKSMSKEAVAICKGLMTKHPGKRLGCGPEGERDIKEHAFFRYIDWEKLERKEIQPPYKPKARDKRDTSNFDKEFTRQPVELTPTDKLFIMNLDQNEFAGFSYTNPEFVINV
# Sequence of Protein kinase C theta type (Homo sapiens) (Q04759 whole entry, looked up): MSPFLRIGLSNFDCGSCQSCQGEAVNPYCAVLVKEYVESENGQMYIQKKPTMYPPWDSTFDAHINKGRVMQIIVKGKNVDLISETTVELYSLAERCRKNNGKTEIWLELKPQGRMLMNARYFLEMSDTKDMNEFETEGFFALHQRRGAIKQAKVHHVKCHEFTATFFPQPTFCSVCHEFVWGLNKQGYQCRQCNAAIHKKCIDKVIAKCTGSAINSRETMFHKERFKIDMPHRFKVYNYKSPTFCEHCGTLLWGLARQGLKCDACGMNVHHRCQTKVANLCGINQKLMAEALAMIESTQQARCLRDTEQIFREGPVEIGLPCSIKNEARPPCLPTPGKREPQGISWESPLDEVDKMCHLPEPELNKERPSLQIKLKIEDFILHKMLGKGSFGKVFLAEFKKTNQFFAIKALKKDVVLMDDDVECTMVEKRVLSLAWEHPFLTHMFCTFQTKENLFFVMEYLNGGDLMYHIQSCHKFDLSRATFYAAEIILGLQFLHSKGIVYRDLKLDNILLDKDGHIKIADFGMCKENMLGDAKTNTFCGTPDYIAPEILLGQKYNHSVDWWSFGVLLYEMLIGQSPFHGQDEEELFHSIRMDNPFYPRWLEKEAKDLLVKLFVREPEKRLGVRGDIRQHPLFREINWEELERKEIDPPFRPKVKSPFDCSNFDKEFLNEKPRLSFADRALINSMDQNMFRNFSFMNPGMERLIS
Compound,inhibition [1] [%],inhibition [2] [%],inhibition [3] [%],inhibition [4] [%],inhibition [5] [%],inhibition [6] [%],inhibition [7] [%],inhibition [8] [%],inhibition [9] [%],inhibition [10] [%],inhibition [11] [%],inhibition [12] [%],inhibition [13] [%],inhibition [14] [%],inhibition [15] [%],inhibition [16] [%],inhibition [17] [%],inhibition [18] [%],inhibition [19] [%],inhibition [20] [%]
COc1cc2c(cc1Nc1nc(Nc3cccc(F)c3C(N)=O)c3cc[nH]c3n1)N(C(=O)CN1CCN(C(C)C)CC1)CC2,3.85,-0.63,-1.02,2.08,5.05,1.31,2.64,4.89,12.4,4.84,8.82,3.64,8.43,4.61,10.1,3.86,5.6,2.44,2.36,0.72
O=C1Nc2ccccc2/C1=C1\CCc2cc(O)ccc21,2.98,2.01,4.09,2.42,4.05,1.94,1.69,5.09,18.2,6.34,15.4,6.3,11.8,3.61,8.21,4.25,16.7,2.86,3.03,1.2
FC(F)(F)CNc1nccc(-c2cnn3ncccc23)n1,-1.39,1.84,1.19,1.1,1.36,0.94,1.72,3.65,5.03,3.32,2.13,2.29,3.81,1.02,1.12,2.48,2.8,1.1,0.78,-0.46
Fc1cccc(COc2ccc(Nc3ncncc3C#Cc3ccccc3)cc2Cl)c1,4.55,1.11,0.75,3.42,4.89,0.66,1.48,4.73,7.41,5.16,6.54,6.12,5.73,3.8,4.39,3.39,3.87,2.56,5.39,1.15
